Among the data in PMC9838217, “Structure of SALL4 zinc finger domain reveals link between AT-rich DNA binding and Okihiro syndrome” are binding signal values, retold here.

Residue numbers refer to the chain shown, from its start.

Common to all, as to assay: HT-SELEX; high values mean tight binding
What all share (settings): protein: recombinant; vector His6-GST; dsDNA, one strand shown

The target of one experiment is T1, SALL4 ZFC4 WT (HT-SELEX) (Mus musculus, UniProt Q8BX22 870-940).
T1 sequence: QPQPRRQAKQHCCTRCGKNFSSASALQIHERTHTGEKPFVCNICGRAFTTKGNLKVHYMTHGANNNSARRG
The method, boiled down:
(§1)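 DNA from a random library (1.5 µg in the first cycle, 200 ng afterwards) was incubated with purified recombinant mouse SALL4 zinc finger cluster 4, residues 870–940 (1 µg), for 10 min at room temperature in 100 µl buffer: 10 mM Tris–HCl pH 7.5, 50 mM NaCl, poly(dI-dC), DTT. Bound complexes were pulled down on Ni2+ beads, washed and PCR-amplified, and the selection was repeated for up to 6 cycles in triplicate. MiSeq reads were scanned for 6-mers, and binding signal is each canonical k-mer's read fraction as fold change over the initial random library.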

The target in experiment [1] is T2, SALL4 ZFC4 R900W (HT-SELEX) (Mus musculus, UniProt Q8BX22 870-940, R900W).
T2 sequence: T1 sequence with R31W
In outline: as §1

The target of experiment [2] is T3, SALL4 ZFC4 G921D (HT-SELEX) (Mus musculus, UniProt Q8BX22 870-940, G921D).
T3 sequence: T1 sequence with G52D
The method, boiled down:
as §1

Regarding CTGTAC, the values for the binding signal (in the experiment with SALL4 ZFC4 WT (HT-SELEX); in experiment [1]; in experiment [2]) were 0.751 ± 0.0338 fold-change vs cycle 0, 0.874 ± 0.0496 fold-change vs cycle 0 and 0.911 ± 0.0674 fold-change vs cycle 0, respectively.

Regarding CACAGA, the binding signal in the experiment with SALL4 ZFC4 WT (HT-SELEX) stood at 0.669 ± 0.0131 fold-change vs cycle 0; in experiment [1], 0.784 ± 0.0217 fold-change vs cycle 0; in experiment [2], 0.8476 ± 0.00739 fold-change vs cycle 0.

With AACTCT, the results for the binding signal (in the experiment with SALL4 ZFC4 WT (HT-SELEX); in experiment [1]; in experiment [2]) were 1.39 ± 0.0293 fold-change vs cycle 0, 1.52 ± 0.0171 fold-change vs cycle 0 and 1.47 ± 0.0843 fold-change vs cycle 0, respectively.

With GCGTTA, the binding signal is 0.54 ± 0.0741 fold-change vs cycle 0 with SALL4 ZFC4 WT (HT-SELEX), 0.582 ± 0.053 fold-change vs cycle 0 in experiment [1] and 0.668 ± 0.0435 fold-change vs cycle 0 in experiment [2].

Turning to CCGTGA, the binding signal in the experiment with SALL4 ZFC4 WT (HT-SELEX) came out at 0.39 ± 0.0265 fold-change vs cycle 0; in experiment [1], 0.468 ± 0.0123 fold-change vs cycle 0; in experiment [2] it was 0.578 ± 0.0442 fold-change vs cycle 0.

Take TTAAAA: the binding signal with SALL4 ZFC4 WT (HT-SELEX) was 2.8 ± 0.232 fold-change vs cycle 0; in experiment [1] it was 2.26 ± 0.146 fold-change vs cycle 0; in experiment [2] it was 1.97 ± 0.21 fold-change vs cycle 0.

Consider AATAAT, for which the binding signal stood at 4.57 ± 0.438 fold-change vs cycle 0 with SALL4 ZFC4 WT (HT-SELEX), 2.66 ± 0.189 fold-change vs cycle 0 in experiment [1] and 2.27 ± 0.265 fold-change vs cycle 0 in experiment [2].

Turning to ACAGGA, the binding signal with SALL4 ZFC4 WT (HT-SELEX) is 0.851 ± 0.0194 fold-change vs cycle 0; in experiment [1], 1 ± 0.0486 fold-change vs cycle 0; in experiment [2], 1.01 ± 0.0583 fold-change vs cycle 0.

In the case of ATGCTG, the binding signal in the experiment with SALL4 ZFC4 WT (HT-SELEX) is 0.649 ± 0.0321 fold-change vs cycle 0; in experiment [1], 0.712 ± 0.0351 fold-change vs cycle 0; in experiment [2] it was 0.801 ± 0.0529 fold-change vs cycle 0.

With AACTGG, the values for the binding signal (with SALL4 ZFC4 WT (HT-SELEX); in experiment [1]; in experiment [2]) were 0.7531 ± 0.00684 fold-change vs cycle 0, 0.889 ± 0.0264 fold-change vs cycle 0 and 0.904 ± 0.0346 fold-change vs cycle 0, respectively.

Regarding TATGAA, the binding signal with SALL4 ZFC4 WT (HT-SELEX) was determined as 3.56 ± 0.299 fold-change vs cycle 0; in experiment [1], 2.1 ± 0.116 fold-change vs cycle 0; in experiment [2], 1.85 ± 0.171 fold-change vs cycle 0.

As for AGAGTA, the binding signal in the experiment with SALL4 ZFC4 WT (HT-SELEX) was 1.47 ± 0.0798 fold-change vs cycle 0; in experiment [1], 1.61 ± 0.0906 fold-change vs cycle 0; in experiment [2] it was 1.46 ± 0.121 fold-change vs cycle 0.

On to ATTATC, for which the values for the binding signal (with SALL4 ZFC4 WT (HT-SELEX); in experiment [1]; in experiment [2]) were 2.31 ± 0.229 fold-change vs cycle 0, 2.08 ± 0.177 fold-change vs cycle 0 and 1.85 ± 0.207 fold-change vs cycle 0, respectively.

Consider AGGTAT, for which the binding signal with SALL4 ZFC4 WT (HT-SELEX) is 1.44 ± 0.0737 fold-change vs cycle 0; in experiment [1] it was 1.54 ± 0.0608 fold-change vs cycle 0; in experiment [2] it was 1.47 ± 0.0842 fold-change vs cycle 0.

With ATTAGA, the figures for the binding signal (with SALL4 ZFC4 WT (HT-SELEX); in experiment [1]; in experiment [2]) were 2.12 ± 0.0407 fold-change vs cycle 0, 2.08 ± 0.0537 fold-change vs cycle 0 and 1.85 ± 0.125 fold-change vs cycle 0, respectively.

In the case of AAATAG, the results for the binding signal (with SALL4 ZFC4 WT (HT-SELEX); in experiment [1]; in experiment [2]) were 1.7 ± 0.0926 fold-change vs cycle 0, 1.74 ± 0.095 fold-change vs cycle 0 and 1.58 ± 0.0914 fold-change vs cycle 0, respectively.

For the sequence CATCCA, the binding signal was 0.851 ± 0.0432 fold-change vs cycle 0 with SALL4 ZFC4 WT (HT-SELEX), 0.934 ± 0.0343 fold-change vs cycle 0 in experiment [1] and 0.974 ± 0.0408 fold-change vs cycle 0 in experiment [2].

As for GTAAAA, the binding signal in the experiment with SALL4 ZFC4 WT (HT-SELEX) was determined as 1.69 ± 0.0918 fold-change vs cycle 0; in experiment [1], 1.73 ± 0.0898 fold-change vs cycle 0; in experiment [2], 1.53 ± 0.125 fold-change vs cycle 0.

As to GATATC, the binding signal with SALL4 ZFC4 WT (HT-SELEX) amounted to 1.46 ± 0.0542 fold-change vs cycle 0; in experiment [1], 1.45 ± 0.075 fold-change vs cycle 0; in experiment [2], 1.39 ± 0.0375 fold-change vs cycle 0.

Turning to ACAACG, the results for the binding signal (in the experiment with SALL4 ZFC4 WT (HT-SELEX); in experiment [1]; in experiment [2]) were 0.592 ± 0.0372 fold-change vs cycle 0, 0.676 ± 0.029 fold-change vs cycle 0 and 0.769 ± 0.0401 fold-change vs cycle 0, respectively.

With ATCAAC, the binding signal came out at 1.34 ± 0.0602 fold-change vs cycle 0 in the experiment with SALL4 ZFC4 WT (HT-SELEX), 1.45 ± 0.0864 fold-change vs cycle 0 in experiment [1] and 1.42 ± 0.0753 fold-change vs cycle 0 in experiment [2].

CCAATC: the binding signal was determined as 0.76 ± 0.0281 fold-change vs cycle 0 with SALL4 ZFC4 WT (HT-SELEX), 0.854 ± 0.0448 fold-change vs cycle 0 in experiment [1] and 0.933 ± 0.0316 fold-change vs cycle 0 in experiment [2].

With CGATCA, the results for the binding signal (in the experiment with SALL4 ZFC4 WT (HT-SELEX); in experiment [1]; in experiment [2]) were 0.683 ± 0.0475 fold-change vs cycle 0, 0.7718 ± 0.00739 fold-change vs cycle 0 and 0.896 ± 0.0609 fold-change vs cycle 0, respectively.

With CTCCTA, the binding signal with SALL4 ZFC4 WT (HT-SELEX) was determined as 0.926 ± 0.0641 fold-change vs cycle 0; in experiment [1] it was 1.07 ± 0.0219 fold-change vs cycle 0; in experiment [2], 1.05 ± 0.0362 fold-change vs cycle 0.

Take CTATAC: the binding signal in the experiment with SALL4 ZFC4 WT (HT-SELEX) came out at 1.32 ± 0.0145 fold-change vs cycle 0; in experiment [1], 1.46 ± 0.0569 fold-change vs cycle 0; in experiment [2], 1.37 ± 0.0569 fold-change vs cycle 0.

For CACTAA, the results for the binding signal (with SALL4 ZFC4 WT (HT-SELEX); in experiment [1]; in experiment [2]) were 1.22 ± 0.0467 fold-change vs cycle 0, 1.38 ± 0.0225 fold-change vs cycle 0 and 1.29 ± 0.0518 fold-change vs cycle 0, respectively.

With CCGATC, the binding signal in the experiment with SALL4 ZFC4 WT (HT-SELEX) amounted to 0.399 ± 0.0279 fold-change vs cycle 0; in experiment [1] it was 0.473 ± 0.0177 fold-change vs cycle 0; in experiment [2], 0.64 ± 0.0658 fold-change vs cycle 0.

On to CTGAGA, for which the binding signal turned out to be 0.788 ± 0.03 fold-change vs cycle 0 with SALL4 ZFC4 WT (HT-SELEX), 0.922 ± 0.033 fold-change vs cycle 0 in experiment [1] and 0.951 ± 0.0498 fold-change vs cycle 0 in experiment [2].

On to ATGGGG, for which the binding signal with SALL4 ZFC4 WT (HT-SELEX) came out at 0.486 ± 0.0322 fold-change vs cycle 0; in experiment [1] it was 0.546 ± 0.0309 fold-change vs cycle 0; in experiment [2], 0.615 ± 0.052 fold-change vs cycle 0.

Consider CAACAG, for which the results for the binding signal (with SALL4 ZFC4 WT (HT-SELEX); in experiment [1]; in experiment [2]) were 0.698 ± 0.0379 fold-change vs cycle 0, 0.824 ± 0.0446 fold-change vs cycle 0 and 0.869 ± 0.0293 fold-change vs cycle 0, respectively.

As to CGTTCC, the figures for the binding signal (with SALL4 ZFC4 WT (HT-SELEX); in experiment [1]; in experiment [2]) were 0.389 ± 0.0208 fold-change vs cycle 0, 0.468 ± 0.0134 fold-change vs cycle 0 and 0.546 ± 0.0299 fold-change vs cycle 0, respectively.

Take CCTCAA: the figures for the binding signal (with SALL4 ZFC4 WT (HT-SELEX); in experiment [1]; in experiment [2]) were 0.759 ± 0.0289 fold-change vs cycle 0, 0.864 ± 0.0329 fold-change vs cycle 0 and 0.951 ± 0.0279 fold-change vs cycle 0, respectively.

For TACCTA, the binding signal with SALL4 ZFC4 WT (HT-SELEX) stood at 1.35 ± 0.0562 fold-change vs cycle 0; in experiment [1], 1.48 ± 0.0891 fold-change vs cycle 0; in experiment [2], 1.42 ± 0.0965 fold-change vs cycle 0.

Consider ACATTG, for which the binding signal in the experiment with SALL4 ZFC4 WT (HT-SELEX) was found to be 1.17 ± 0.0218 fold-change vs cycle 0; in experiment [1], 1.29 ± 0.0215 fold-change vs cycle 0; in experiment [2], 1.28 ± 0.0251 fold-change vs cycle 0.

In the case of TACAGA, the binding signal was found to be 1.3 ± 0.0338 fold-change vs cycle 0 with SALL4 ZFC4 WT (HT-SELEX), 1.38 ± 0.0448 fold-change vs cycle 0 in experiment [1] and 1.33 ± 0.0789 fold-change vs cycle 0 in experiment [2].

With AAAGAG, the binding signal was determined as 1.26 ± 0.0407 fold-change vs cycle 0 in the experiment with SALL4 ZFC4 WT (HT-SELEX), 1.46 ± 0.0773 fold-change vs cycle 0 in experiment [1] and 1.33 ± 0.0951 fold-change vs cycle 0 in experiment [2].

For the sequence CGGGAA, the binding signal in the experiment with SALL4 ZFC4 WT (HT-SELEX) worked out at 0.362 ± 0.00736 fold-change vs cycle 0; in experiment [1], 0.417 ± 0.0262 fold-change vs cycle 0; in experiment [2] it was 0.499 ± 0.0534 fold-change vs cycle 0.

On to AGCTAT, for which the binding signal was found to be 1.19 ± 0.0625 fold-change vs cycle 0 with SALL4 ZFC4 WT (HT-SELEX), 1.26 ± 0.0563 fold-change vs cycle 0 in experiment [1] and 1.27 ± 0.0842 fold-change vs cycle 0 in experiment [2].

Take ATCCGA: the binding signal in the experiment with SALL4 ZFC4 WT (HT-SELEX) was 0.684 ± 0.0383 fold-change vs cycle 0; in experiment [1], 0.781 ± 0.0221 fold-change vs cycle 0; in experiment [2], 0.89 ± 0.0142 fold-change vs cycle 0.

For CTTCTC, the binding signal with SALL4 ZFC4 WT (HT-SELEX) came out at 0.952 ± 0.0502 fold-change vs cycle 0; in experiment [1] it was 1.11 ± 0.0917 fold-change vs cycle 0; in experiment [2], 1.07 ± 0.0618 fold-change vs cycle 0.

For the sequence CAGGTA, the binding signal in the experiment with SALL4 ZFC4 WT (HT-SELEX) turned out to be 0.825 ± 0.0117 fold-change vs cycle 0; in experiment [1], 0.927 ± 0.0176 fold-change vs cycle 0; in experiment [2] it was 0.973 ± 0.0448 fold-change vs cycle 0.

Take AACGAT: the binding signal is 1.21 ± 0.0566 fold-change vs cycle 0 with SALL4 ZFC4 WT (HT-SELEX), 1.27 ± 0.0691 fold-change vs cycle 0 in experiment [1] and 1.23 ± 0.0814 fold-change vs cycle 0 in experiment [2].
